Only some compounds are listed: those with a hit (about 10% of all), similar ones and a draw of the others.
NS1 function inh: inhibitors of influenza NS1 protein function; Potency, µM (top dose mostly 46.1 µM), inactives show at the highest dose activity, positive = more growth; 270,000 tested, 0.4% active; AID 2326; note: actives are rising curves; nearly all actives have a fitted effect of over 50% in size
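Compounds were scored for reversing the slow growth caused by influenza A NS1 in S. cerevisiae, measured by optical density at 600 nm. Assay medium contained 2% galactose at pH 6.0; NS1-free yeast of the same strain were the positive control.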
Pf growth 48h: inhibits P. falciparum growth in the first generation, 48 h | P. falciparum luciferase growth in erythrocytes, 48 h | Potency, µM (highest dose often 28.7 µM), without a hit: at the highest dose activity change, negative = inhibition, usual class: inhibitors | 310,000 tested, 5.9% active | AID 504832; active = well fitted inhibition curve with a large enough effect; inconclusive = small, poorly fitted or top-dose-only effect, or another doubt; inactive = no such curve, though single readings can be large or run the other way; note: % is set by controls: 0 for no effect and ±100 for the full control effect
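Firefly luciferase activity from engineered P. falciparum reports growth; inhibitors lower the luminescent signal. Cultures contained 2% hematocrit erythrocytes at 0.1% final parasitemia.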
Pf growth 96h: P. falciparum growth inhibition at 96 hour, primary screen for plastid delayed-death inhibitors | 320,000 tested, 6.9% active | Potency, µM (series often up to 28.7 µM), inactives show at the top dose activity change, negative = inhibition, most hits filed as inhibitors | P. falciparum luciferase reporter growth, 96 h | AID 504834; active = well fitted inhibition curve with a large enough effect; inconclusive = small, poorly fitted or top-dose-only effect, or another doubt; inactive = no such curve, though single readings can be large or run the other way; note: % is set by controls: 0 for no effect and ±100 for the full control effect
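96 h incubation, 37 C, 5% CO2, of luciferase-reporter P. falciparum-infected RBCs (2% hematocrit, 0.05% parasitemia final) with test compounds; endpoint luminescence.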
SARS PLpro yeast: SARS-CoV PLP inhibition in yeast; S. cerevisiae expressing SARS-CoV PLpro, growth rescue; Potency, µM (doses to about 32.9 µM), for inactives: at the top dose activity, positive = growth rescue, actives largely listed as activators; 330,000 tested, 0.19% active; note: 0% is about no effect; nearly all actives have a fitted effect of over 55% in size
Active calls of the source: *; u = inconclusive; x = not tested or not shown; [ ] = remark or other dose. Unless noted, calls come from the whole dose curve. Potency is the fitted concentration of half-maximal effect.

SMILES	NS1 function inh	Pf growth 48h	Pf growth 96h	SARS PLpro yeast
CN(CC(=O)Nc1ccc(F)cc1)C(=O)Cn1nnc(-c2ccccc2)n1	16%	13%	u	-1%
O=C1NCC(c2ccccc2)C1C(=O)N/N=C/c1ccc(Cl)s1 (stereo not drawn)	0%	-29%	7.4µM*	0%
N#Cc1ccc(/C=C\c2nccc3c2[nH]c2ccccc23)cc1	x	3.3µM*	-26%	-5%
CCN(CC)S(=O)(=O)c1cccc(-n2c(O)c(C=Nc3ccccc3C(=O)O)c3ccccc3c2=O)c1	4%	13µM*	7.4µM*	-1%
CCc1ccc(NC(=S)NC2CC3CCCC(C2)N3Cc2cccs2)cc1 (stereo not drawn)	-2%	u	2.1µM*	0%
C#CCn1c(=NC(=O)c2ccc(S(=O)(=O)N3CCc4ccccc4C3)cc2)sc2cc(S(N)(=O)=O)ccc21	u	u	5.2µM*	-8%
CC(C)N1CCN(C(=O)c2cccc(Cl)c2)CC1	-11%	9%	6%	-2%
CCN(CC)S(=O)(=O)c1ccc(C(=O)Nc2cc(C)on2)cc1	-3%	12µM*	7.4µM*	0%
Cc1cc2c(NC(=O)Nc3ccccc3)cccc2nn1	3%	u	13µM*	1%
CC(=O)c1cnc(Nc2nc(C)c3cc(C)c(C)cc3n2)nc1C	-3%	2%	13µM*	6%
Cc1ccc(SCC(=O)OCC(=O)N2CCN(C(=O)c3ccco3)CC2)c(C)c1	x	-1%	-3%	-2%
Cc1c(CCC(=O)NCCCn2ccnc2)c(=O)oc2cc3oc4c(c3cc12)CCCC4	1%	10µM*	u	-2%
Cc1ccc2[nH]c(C(=O)NCCN3CCCC3)cc2c1	u	u	12µM*	-2%
O=C(c1cccc(Cl)c1)N1CCC(=O)N(C(COCc2ccccc2)Cc2ccccc2)CC1 (stereo not drawn)	-29%	u	10µM*	10%
CC[C@H](C)[C@H](N)C1=N[C@H](C(=O)N[C@@H](CC(C)C)C(=O)N[C@@H](CCC(=O)O)C(=O)N[C@@H](C(=O)N[C@H]2CCCCNC(=O)[C@@H](CC(N)=O)NC(=O)[C@@H](CC(=O)O)NC(=O)[C@@H](Cc3cnc[nH]3)NC(=O)[C@@H](Cc3ccccc3)NC(=O)[C@@H]([C@@H](C)CC)NC(=O)[C@@H](CCCN)NC2=O)[C@@H](C)CC)CS1	x	-1%[12.8 µM]	13%[12.8 µM]	x
CN(C)CCN1C(=O)C(O)=C(C(=O)c2cc3ccccc3o2)C1c1ccccn1 (stereo not drawn)	16%	38%	129%	6%
O=C(Nc1ccc(Cl)c(Cl)c1)Nc1ccccc1O	-136%	138%	69%	-30%
CC(NC(=O)CN(C)S(=O)(=O)c1ccc2c(c1)c(=O)n(C)c(=O)n2C)c1ccccc1 (stereo not drawn)	1%	-10%	u	10%
C[C@@H](N)C(=O)NC[C@H]1O[C@@H](n2cnc3c(N)ncnc32)[C@H](O)[C@@H]1O	x	x	x	-11%
CCOc1ccc(CCNC(=O)COC(=O)Cc2ccc(F)cc2)cc1OCC	x	u	u	4%
C[C@H]1CN=C2N(CCNC(=O)CCC3CCCCC3)[C@H](Cc3ccc(O)cc3)CN21	1%	5%	12µM*	1%
CC1CC(C)CN(C(=O)COC(=O)Cc2ccc(Br)cc2)C1 (stereo not drawn)	-5%	2%	20%	1%
CCOC(=O)c1ncn2c1[C@@H]1CCNC1C(=O)c1cc(OC)ccc1-2 (stereo partly drawn)	x	-7%	-11%	x
CSCCC(NS(=O)(=O)c1cccc(C(F)(F)F)c1)C(=O)N(C)Cc1ccc2c(c1)OCCO2 (stereo not drawn)	-10%	u	-26%	-2%
COc1cc(NC(=O)c2ccc3c(c2)OCCO3)ccc1NC(=O)c1cccs1	3%	25%	-22%	-1%
SMILES	NS1 function inh	Pf growth 48h	Pf growth 96h	SARS PLpro yeast
Nc1nc2c(s1)CC(c1ccccc1)CC2 (stereo not drawn)	-36%	21%	5.2µM*	0%
COc1ccccc1NS(=O)(=O)c1ccc(N/N=C/C=C/c2ccccc2[N+](=O)[O-])c([N+](=O)[O-])c1	3%	u	u	-1%
COC(=O)CSc1nnc(CNC(=O)c2ccc(OC)c(OC)c2)n1C	x	48%	43%	3%
OCC1(CCOc2ccccc2)CCN(Cc2cccn2-c2ncccn2)CC1	1%	u	-93%	0%
CCCC1CCC(C(=O)Nn2cnc3ccccc3c2=O)CC1 (stereo not drawn)	6%	-18%	2.1µM*	-10%
COc1cnc(-c2ccccn2)nc1Oc1ccc(Cl)cc1	-52%	0.37µM*	5.2µM*	-18%
CSc1ccc(S(=O)(=O)NCCCOC(C)C)cc1	3%	-3%	386%	-1%
CCC(=O)N1CCN(c2nc(CC)nc3sc4c(c23)CCCC4)CC1	-4%	u	-26%	-9%
NC(C(=O)O)C1CC(Cl)=NO1 (stereo not drawn)	11%	u	3.3µM*	3%
CCOC(=O)Cn1c(=O)oc2cc(S(=O)(=O)N3CCCC(C(=O)OCC)C3)ccc21 (stereo not drawn)	-3%	x	10µM*	-1%
